Reference: PubChem BioAssay (NCATS)
Results filed as inconclusive are left out. Activity calls are given as the source filed them. Calls follow the shape of the dose curve; as a rule, active = well fitted cell-killing curve with a large enough effect; inconclusive = small, poorly fitted or top-dose-only effect, or effect the other way; inactive = flat fitted curve, though single readings scatter.

System: CAOV3
Test: Primary qHTS to identify gynecologic anti-cancer compounds using libraries of approved drugs and bioactive compounds (AID 1345084); also: nearly all actives have a fitted effect of over 55% in size
Conditions: Gynecologic cancer cell panel viability, ATPlite luminescence, 48 h; series mostly up to 57.5 µM; activity change, negative = cytotoxicity: at the top concentration
From the text: National Center for Advancing Translational Sciences [NCATS] Assay Overview: Chemotherapeutic drug responses vary from cancer to cancer and from patient to patient. These variations could be caused by a number of factors including patient genomic background, tumor mutations, tumor heterogeneity, and aspects of drug treatment. Chemotherapeutic drug resistance is also a common issue and can lead to ineffective treatment and patient death. Here we have profiled the cell killing effects of thousands of compounds to characterize the responses in three gynecological cancers, identify cancer-selective compounds, and understand the diversity of responses to these compounds from pan-cancer suppressors to single cell line selective compounds. In this assay, we screened a 7,914 compound drug library that included approved drug and bioactive compounds in six ovarian, three cervical, and […] placental cancer cell lines using the ATPlite assay for cell viability. […] The cervical cancer cell lines included HeLa, Ca Ski, and C-33 A. The placental cancer cell lines included JEG-3. HEK 293T cells were used as the control cell line to determine the selectivity index. ATPlite is a luminescence based assay reliant on the conversion of a luciferase substrate to light in the presence of ATP. As a cytotoxic compound will suppress growth and decrease the number of cells, the concentration of ATP will decrease, and less light signal will be detected in the well.
Assay Protocol Summary: 1,000 cells in 4 uL of media were dispensed into white, solid bottom 1536-well plates using a Multidrop Combi (Thermo Scientific). The Assay plates were incubated for 16 hours at 37 C with 5% CO2 in assay plates, followed by the addition of 23 nL of DMSO or drug dissolved in DMSO. Each compound was assayed in five concentrations (0.092, 0.46, 2.3, 11.5, and 57.5 uM), using the automated Wako 1536 Pin Tool workstation and incubated at 37 C with 5% CO2 48 hours. 4 uL of ATPlite, the ATP monitoring reagent, was then added to the each well of the assay plates using the Multidrop Combi reagent dispenser followed by incubation for 15 minutes at room temperature. The resulting luminescence was measured using the ViewLux plate reader.
% is scaled to controls: 0 for no effect and ±100 for the full control effect.

Row | SMILES | activity change, negative = cytotoxicity | outcome
1 | COP(=S)(OC)Oc1ccc(S(=O)(=O)N(C)C)cc1 | 3.08% (inactive) | 
2 | C[C@]12CC[C@H]3[C@@H](CCC4=CC(=O)CC[C@@H]43)[C@@H]1CC[C@@H]2OC(=O)CCc1ccco1 | 3.19% (inactive) | 
3 | CCCCC/C=C\C/C=C\C/C=C\C/C=C\CCCC(=O)NCC(=O)O | 2.14% (inactive) | 
4 | CCC1(c2ccc(N)cc2)CCC(=O)NC1=O (stereo not given) | 1.47% (inactive) | 
5 | C[C@]12Cc3cn[nH]c3C[C@@H]1CC[C@@H]1[C@@H]2CC[C@@]2(C)[C@H]1CC[C@]2(C)O | 10.1% (inactive) | 
6 | CCC1(CC)C(=O)C=CNC1=O | -17.6% (inactive) | 
7 | COP(=S)(OC)Oc1cc(Cl)c(Cl)cc1Cl | 5.22% (inactive) | 
8 | CCN(CC)CCc1c[nH]c2ccccc12 | 5.73% [at 222 µM] (inactive) | 
9 | COc1cc(CCN)cc(OC)c1OC | 7.83% [at 116 µM] (inactive) | 
10 | Nc1ccc([As](=O)(O)O)cc1 | 12.4% (inactive) | 
11 | CN1CCC(O)(c2ccc(F)cc2)C(C(=O)c2ccc(F)cc2)C1 (stereo not given) | 13.4% (inactive) | 
12 | CCC1(c2ccccc2)C(=O)N(COC)C(=O)N(COC)C1=O | 0% (inactive) | 
13 | Clc1ccccc1N1CCNCC1 | 15.8% (inactive) | 
14 | CC(C(=O)c1ccccc1)N(C)C (stereo not given) | -7.2% (inactive) | 
15 | CNCC(=O)c1ccc(O)c(O)c1 | 3.49% (inactive) | 
16 | Cc1ncsc1CCCl | 7.54% (inactive) | 
17 | COc1ccc2c(c1OC)C(=O)O[C@H]2[C@@H]1c2cc3c(cc2CCN1C)OCO3 | 1.77% (inactive) | 
18 | CC(C)(C)c1ccc(O)cc1 | 17.3% (inactive) | 
19 | CN1C(=O)NC(=O)C(C)(C2=CCCCC2)C1=O (stereo not given) | 11.8% (inactive) | 
20 | CCC(CC)(CNC(=O)CCCO)c1cccc(OC)c1 | -1.39% (inactive) | 

Row | SMILES | activity change, negative = cytotoxicity | outcome
21 | CCN(CC)C(=O)[C@@H]1C=C2c3cccc4[nH]cc(c34)C[C@H]2N(C)C1 | -15.3% [at 222 µM] (inactive) | 
22 | CC(NC(C)(C)C)C(=O)c1cccc(Cl)c1 (stereo not given) |  | inactive
23 | CCC(C)(C)c1ccc(O)cc1 | 8.39% (inactive) | 
24 | O=C1CN=C(c2ccccc2)c2cc([N+](=O)[O-])ccc2N1 | -9.53% (inactive) | 
25 | CC(C)c1c(CN(C)C(C)Cc2ccccc2)n(C)n(-c2ccccc2)c1=O (stereo not given) | -2.06% (inactive) | 
26 | O=c1[nH]oc2c1CCNC2 | 17.1% (inactive) | 
27 | CC(C)(N)Cc1ccccc1Cl | 6.19% (inactive) | 
28 | CC(C)(C)NCC(O)c1ccccc1Cl (stereo not given) | -4.39% (inactive) | 
29 | COc1cc(OC)c(OC)cc1C=O | -2.06% [at 116 µM] (inactive) | 
30 | ClCCN1CCCC1 | -5.59% (inactive) | 
31 | O=[N+]([O-])O[C@H]1CO[C@H]2[C@@H]1OC[C@H]2O[N+](=O)[O-] | 0.332% (inactive) | 
32 | CN1CC[C@]23c4c5ccc(O)c4O[C@H]2[C@@H](O)C=C[C@H]3[C@H]1C5 | 13.7% [at 116 µM] (inactive) | 
33 | CC(C)NC(C)C | 6.78% (inactive) | 
34 | CN1C(=O)CCS(=O)(=O)C1c1ccc(Cl)cc1 (stereo not given) | 18.7% (inactive) | 
35 | Nc1ccccc1C(=O)O | -2.89% (inactive) | 
36 | C[C@H]1[C@@H]2Cc3ccc(O)cc3[C@@]1(C)CCN2C | 6.63% [at 288 µM] (inactive) | 
37 | C[C@]12CCC(=O)C=C1CC[C@@H]1[C@@H]2CC[C@]2(C)C(=O)CC[C@@H]12 | 9.23% (inactive) | 
38 | C=CCN1C[C@H](C)N([C@H](c2ccc(C(=O)N(CC)CC)cc2)c2cccc(OC)c2)C[C@H]1C |  | inactive
39 | C[C@@H]1CC2=CC(=O)CC[C@@H]2[C@H]2CC[C@@]3(C)[C@@H](CC[C@]3(C)O)[C@@H]21 | -21.6% (inactive) | 
40 | Nc1ccccc1 | -1.06% (inactive) | 
